ELG1 DNA repair: inhibitors of ELG1-dependent DNA repair in HEK293T cells; HEK293T ELG1-luciferase reporter, luminescence, 16 h; DNA damage induced by 5-fluorouridine; Potency, µM (doses to about 46.1 µM), usual class: inhibitors; hit rate 2.3% among 330,000; AID 504467; further: nearly all actives have a fitted effect of over 55% in size
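Reporter activity after DNA damage by 5-fluorouridine is monitored. Compound-treated cells incubate 16 hr at 37 °C, then ONE-Glo is added for 30 min before luminescence reading.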
KB-3-1 tox: kills parental KB-3-1 adenocarcinoma cells; KB-3-1 viability, CellTiter-Glo ATP luminescence, 72 h; AID 1347075; hit rate 1.4% among 400,000; Potency, µM (titrated, usually from 46.1 µM), most hits filed as cytotoxic; further: nearly all actives have a fitted effect of over 60% in size
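Cytotoxicity measured as CellTiter-Glo luminescence after 72 h at 37 C. Compound titrations were pinned onto drug-naive KB-3-1 parental adenocarcinoma cells grown in DMEM with 10% FBS, and normalized data fitted to concentration-response curves.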
KB-V1 MDR tox: kills drug-selected multidrug resistant KB-V1 cells; KB-V1 MDR cells viability, CellTiter-Glo, 72 h; Potency, µM (doses to about 46.1 µM), hits mostly cytotoxic; hit rate 3.4% among 400,000; AID 1347076; further: nearly all actives have a fitted effect of over 60% in size
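Following 72 h at 37 degrees C with compound, KB-V1 cell viability was read by CellTiter-Glo luminescence, medium being phenol-red-free DMEM plus 10% FBS; concentration-response parameters came from normalized, curve-fitted qHTS data.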
SW480 rereplic: induces DNA re-replication in SW480 colon adenocarcinoma cells | SW480 DNA re-replication, Hoechst DNA content imaging, 48 h | hit rate 1.8% among 340,000 | Potency, µM (titrated, usually from 46.1 µM), usual class: activators; further: nearly all actives have a fitted effect of over 55% in size
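Compounds, transferred as 23 nL by pin tool, were incubated with cells for 48 hr; DNA content per nucleus was then quantified by Hoechst staining and fluorescence plate imaging.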
MCF10A rerep: inducers of DNA re-replication in MCF 10A breast cells. MCF 10A DNA re-replication, Hoechst nuclear intensity, 48 h. Potency, µM (highest dose often 46.1 µM), usual class: activators. hit rate 2.9% among 350,000; further: nearly all actives have a fitted effect of over 50% in size
A number is an active result; [ ] = remark or other dose. Shown are actives, neighbours in structure and some others; about 8.1% of the full set was active somewhere. The call rests on the fitted dose curve; in most records, active means well fitted curve in the direction sought with a large enough effect; inconclusive means small, poorly fitted or top-dose-only effect, or another doubt; inactive means no such curve, though single readings can be large; an effect the other way counts as inactive or inconclusive.

For N/C(=N\NS(=O)(=O)c1ccccc1C(F)(F)F)c1ccccn1 the results were ELG1 DNA repair inconclusive, KB-3-1 tox inactive, KB-V1 MDR tox inactive, SW480 rereplic inconclusive and MCF10A rerep inactive.
Screening COC(=O)c1ccc(OCCOCCOc2cccc3ccc(C)nc23)cc1 returned ELG1 DNA repair inconclusive, KB-3-1 tox inactive, KB-V1 MDR tox 15µM, SW480 rereplic inactive and MCF10A rerep inactive.
Screening Cc1nc2cc(C(=O)N3c4ccccc4CC3C)ccc2s1 (stereo unspecified) returned ELG1 DNA repair inactive, KB-3-1 tox 20.6µM, KB-V1 MDR tox inconclusive, SW480 rereplic inconclusive and MCF10A rerep inactive.
CC(=O)Oc1ccc(C(=O)Nc2cccc(C(=O)c3ccc(C)c(C)c3)c2)cc1 was read as ELG1 DNA repair inactive, KB-3-1 tox 16.4µM, KB-V1 MDR tox 9.2µM, SW480 rereplic inactive and MCF10A rerep inconclusive.
`CC(C)(C)c1ccc(C(=O)Nc2sc3c(c2C(=O)O)CCC3)cc1` gave ELG1 DNA repair 3.66µM, KB-3-1 tox 3.26µM, KB-V1 MDR tox inconclusive, SW480 rereplic inactive and MCF10A rerep 20.6µM.
For CCOC(=O)N1CCN(C(=O)c2ccc(NS(=O)(=O)c3ccc(C)cc3)cc2)CC1 the results were ELG1 DNA repair inactive, KB-3-1 tox inactive, KB-V1 MDR tox inactive, SW480 rereplic inactive and MCF10A rerep inactive.
`CCN(CC)S(=O)(=O)c1csc(C(=O)Nc2ccccn2)c1` gave ELG1 DNA repair inactive, KB-3-1 tox inactive, KB-V1 MDR tox 23.1µM, SW480 rereplic inactive and MCF10A rerep inactive.
`Cc1ccc2c(c1)/C(=N/OS(=O)(=O)c1ccccc1)CCS2` gave KB-3-1 tox inactive, KB-V1 MDR tox inconclusive, SW480 rereplic inactive and MCF10A rerep inactive[0.0737 µM].
Cc1ccc2[nH]c(=O)c(CN(Cc3ccco3)C(=O)c3ccncc3)cc2c1 was read as ELG1 DNA repair inconclusive, KB-3-1 tox 12µM, KB-V1 MDR tox inconclusive, SW480 rereplic inconclusive and MCF10A rerep inconclusive.
COc1ccccc1N(C1=NCCCS1)S(=O)(=O)c1ccc(C(C)(C)C)cc1 was read as ELG1 DNA repair inactive, KB-3-1 tox inconclusive, KB-V1 MDR tox 23.1µM, SW480 rereplic inactive and MCF10A rerep inactive.
Screening COc1ccc(-c2nn3c(C4CCCCC4)nnc3s2)cc1OC returned ELG1 DNA repair inconclusive, KB-3-1 tox inactive, KB-V1 MDR tox inconclusive, SW480 rereplic inactive and MCF10A rerep inactive.
Screening CC(=O)c1cccc(NC(=O)c2cc(C(C)C)on2)c1 returned ELG1 DNA repair inconclusive, KB-3-1 tox inactive, KB-V1 MDR tox inactive, SW480 rereplic inactive and MCF10A rerep inactive.
Screening Nc1c(C(=O)Nc2ccccc2)sc2nc(-c3ccco3)ccc12 returned ELG1 DNA repair inactive, KB-3-1 tox inconclusive, KB-V1 MDR tox inconclusive, SW480 rereplic inconclusive and MCF10A rerep 18µM.
CC(Oc1ccc(/C=N/NC(=O)Cc2cccc3ccccc23)cc1)C(=O)O (stereo unspecified) was read as ELG1 DNA repair inactive, KB-3-1 tox inactive, KB-V1 MDR tox inactive, SW480 rereplic inactive and MCF10A rerep inactive.
Screening CCOC(=O)c1sc(C)c(C(=O)NCCCN2CCOCC2)c1N returned ELG1 DNA repair inactive, KB-3-1 tox inactive, KB-V1 MDR tox inactive, SW480 rereplic inactive and MCF10A rerep inactive.
`CCOC(=O)c1sc2nc(C)nc(NCc3ccccc3)c2c1C` gave ELG1 DNA repair 23.1µM, KB-3-1 tox inactive, KB-V1 MDR tox inactive, SW480 rereplic inactive and MCF10A rerep inconclusive.
O=C1CN(C(=O)c2ccccc2)C(c2ccccc2)c2cc(F)ccc2N1 (stereo unspecified) was read as ELG1 DNA repair inactive, KB-3-1 tox inactive, KB-V1 MDR tox inactive, SW480 rereplic inactive and MCF10A rerep inactive.
CCCn1ncc(CN2CCC(Oc3ccc(C(=O)N4CCCC4)cc3)CC2)c1C was read as ELG1 DNA repair inactive, KB-3-1 tox inactive, KB-V1 MDR tox inactive, SW480 rereplic inactive and MCF10A rerep inactive.
`CC(C)C[C@H](NC(=O)OC(C)(C)C)C(=O)N[C@@H](CO)[C@H](O)[C@@H]1C[C@@H]1C(=O)NC1CCCCC1` gave ELG1 DNA repair inactive, KB-3-1 tox inactive, KB-V1 MDR tox 10µM, SW480 rereplic inactive and MCF10A rerep inconclusive.
CC1CN(C(=O)c2cn3ccccc3n2)CC(C)O1 (stereo unspecified) was read as ELG1 DNA repair inconclusive, KB-3-1 tox inactive, KB-V1 MDR tox inactive, SW480 rereplic inactive and MCF10A rerep inactive.
O=C(Nc1ccc(OC(F)(F)F)cc1)C1CCN(S(=O)(=O)c2cccs2)CC1 was read as KB-3-1 tox 20.6µM and KB-V1 MDR tox inactive.
Screening COC(=O)c1ccc(Cl)cc1NC(=O)NCCc1c(C)nn(C)c1C returned KB-3-1 tox inactive and KB-V1 MDR tox inactive.
For Cc1cc(C)c2cc(CN(CCN3CCCC3)C(=O)Nc3ccc(F)cc3)c(=O)[nH]c2c1 the results were ELG1 DNA repair inconclusive, KB-3-1 tox inconclusive, KB-V1 MDR tox inactive, SW480 rereplic inactive and MCF10A rerep inactive.
COc1cccc(OC)c1C(=O)Nc1ccc(C)cc1C(=O)c1ccccc1 was read as ELG1 DNA repair 16µM, KB-3-1 tox inactive, KB-V1 MDR tox inconclusive, SW480 rereplic inactive and MCF10A rerep inactive.
Screening COc1ccc([C@H]2CC(=O)C=C(c3cccc(Cl)c3O)C2)cc1OC returned ELG1 DNA repair inconclusive, KB-3-1 tox inactive, KB-V1 MDR tox inactive, SW480 rereplic inactive and MCF10A rerep inactive.
CCN(C(=O)COC(=O)c1c2c(nc3ccccc13)/C(=C/c1ccccc1)CC(C)C2)C1CCS(=O)(=O)C1 (stereo unspecified) was read as ELG1 DNA repair 6.51µM, KB-3-1 tox inconclusive, KB-V1 MDR tox inconclusive, SW480 rereplic 7.31µM and MCF10A rerep inconclusive.
Screening COc1ccccc1CNC(=O)c1ccccc1C(=O)NC(CC(C)C)C(=O)NCc1ccccc1OC (stereo unspecified) returned ELG1 DNA repair 21µM, KB-3-1 tox inactive, KB-V1 MDR tox inactive, SW480 rereplic inactive and MCF10A rerep inactive.
Cc1cc(C(=O)CCl)c(C)n1CCc1ccc(Cl)cc1 was read as ELG1 DNA repair inconclusive, KB-3-1 tox inconclusive, KB-V1 MDR tox inconclusive, SW480 rereplic 5.2µM and MCF10A rerep 16µM.
`COc1ccc(NC(=O)COc2ccccc2Cc2ccccc2)cc1S(=O)(=O)N1CCOCC1` gave ELG1 DNA repair inconclusive, KB-3-1 tox inactive, KB-V1 MDR tox inconclusive, SW480 rereplic inactive and MCF10A rerep inactive.
For Cc1ccc2nc(NC(=O)C3CCCN(S(=O)(=O)c4cccc5nsnc45)C3)sc2c1 (stereo unspecified) the results were ELG1 DNA repair 18µM, KB-3-1 tox inactive, KB-V1 MDR tox inconclusive, SW480 rereplic inactive and MCF10A rerep inactive.
`COc1cccc(C(=O)NC(C)c2ccc(-c3ccccc3)cc2)c1OC` (stereo unspecified) gave ELG1 DNA repair inactive, KB-3-1 tox inactive, KB-V1 MDR tox inactive, SW480 rereplic inconclusive and MCF10A rerep inconclusive.
Screening COCCNC(=O)CCSCc1ccccc1F returned ELG1 DNA repair inactive, KB-3-1 tox inactive, KB-V1 MDR tox inactive, SW480 rereplic inconclusive and MCF10A rerep 4.11µM.
O=C1/C(=C/c2ccncc2)Cc2ccccc21 was read as ELG1 DNA repair inactive, KB-3-1 tox inactive, KB-V1 MDR tox inactive, SW480 rereplic inactive and MCF10A rerep inactive.

Screening results from PubChem BioAssay.
